ANO1 block: blocks the mouse calcium-activated chloride channel TMEM16A. HEK293 TMEM16A/YFP iodide influx fluorescence, ionomycin. normalized B-score (activity score, 25-100; higher = stronger inhibition) at 10 µM. actives 1.2% (n = 310,000);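 active means ratio plate-corrected score three or more library SD toward inhibition, starting fluorescence score within five deviations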;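 further: score derived from kinetic fluorescence span divided by baseline fluorescence per well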
Target sequence (Q8BHY3 whole entry, looked up): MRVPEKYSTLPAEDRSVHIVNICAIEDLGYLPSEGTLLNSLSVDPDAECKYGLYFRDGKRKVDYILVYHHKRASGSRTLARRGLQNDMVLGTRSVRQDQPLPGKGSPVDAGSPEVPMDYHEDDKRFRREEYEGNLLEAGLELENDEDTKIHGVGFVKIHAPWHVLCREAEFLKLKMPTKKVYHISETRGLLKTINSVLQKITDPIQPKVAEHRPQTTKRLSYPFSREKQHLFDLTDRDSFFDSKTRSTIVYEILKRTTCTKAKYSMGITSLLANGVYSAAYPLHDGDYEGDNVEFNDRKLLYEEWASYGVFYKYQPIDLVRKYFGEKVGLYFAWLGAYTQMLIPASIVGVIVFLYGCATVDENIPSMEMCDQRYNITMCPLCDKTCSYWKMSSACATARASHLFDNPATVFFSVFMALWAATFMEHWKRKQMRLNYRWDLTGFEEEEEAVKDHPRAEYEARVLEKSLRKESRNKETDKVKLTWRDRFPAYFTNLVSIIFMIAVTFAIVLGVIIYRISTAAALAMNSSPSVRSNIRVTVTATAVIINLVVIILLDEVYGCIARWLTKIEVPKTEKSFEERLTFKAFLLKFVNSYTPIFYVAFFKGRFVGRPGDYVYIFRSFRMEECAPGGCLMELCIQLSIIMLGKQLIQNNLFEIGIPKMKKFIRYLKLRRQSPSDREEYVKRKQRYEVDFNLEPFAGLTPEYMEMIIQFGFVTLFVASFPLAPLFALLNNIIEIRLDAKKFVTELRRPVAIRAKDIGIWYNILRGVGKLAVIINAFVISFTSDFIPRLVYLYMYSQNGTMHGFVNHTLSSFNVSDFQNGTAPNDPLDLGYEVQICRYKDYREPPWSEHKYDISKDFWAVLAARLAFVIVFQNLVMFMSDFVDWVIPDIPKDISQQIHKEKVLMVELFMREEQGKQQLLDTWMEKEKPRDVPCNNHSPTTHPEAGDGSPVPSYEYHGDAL
PKA-R1A act: PKA-R1A complex activation | P00514+P68181 | actives 0.083% (n = 340,000) | activation, % at 11.4 µM | PKA-R1A dissociation, Cy5-IP20 fluorescence polarization; scaled: DMSO 0%, 113 µM cGMP 100%;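 active means percent activation above the mean of all tested compounds plus 3 SD, cut at about 19% in these data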;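 further: higher means more PKAc released from R1A so a rise in polarization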
CHT inh: inhibitors of human choline transporter CHT; CHT-expressing cells, membrane potential dye, choline response; active compounds read low; B-score at 10 µM; actives 0.86% (n = 310,000); AID 488975;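 active means B-score over 3 SD under the library average, and starting fluorescence ratio not unusually high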;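 further: choline stimulus applied at its EC90 after an EC20 pre-addition; B-score computed on integrated fluorescence ratio after choline addition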
TMEM16A act: activators or potentiators of mouse TMEM16A chloride channel; actives 0.3% (n = 340,000); B-score at 10 µM; Q8BHY3; AID 623877; HEK293 TMEM16A/YFP-H148Q/I152L, iodide quench fluorescence; active compounds read low;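 active means fluorescence-ratio B-score plate-corrected deviation score at least 3 library SD below zero, with starting fluorescence score within 5 deviations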;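 further: channel opened by trigger with iodide after compound preincubation; score built on the fluorescence ratio of max minus min over baseline; more negative score means more quench and so TMEM16A activation or potentiation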
PKA-R2B activ: activators of human PKA-R2B complex; P22694+P31323; PKA-R2B holoenzyme dissociation, Cy5-IP20 fluorescence polarization; R2B truncated from residue 108, S112A mutant; 0% DMSO only, 100% 113 µM cGMP; activation, % at 11.4 µM; actives 0.079% (n = 340,000);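 active means activation above a cutoff set at the mean over all compounds plus 3 SD, cut at about 18% in these data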;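 further: higher means more holoenzyme dissociation and a rise in polarization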
CHT PAM: human CHT allosteric activation; Q9GZV3; CHT-expressing cells, membrane potential dye, choline EC20; active compounds read high; LV-AA mutant CHT in HEK293 cells; B-score at 10 µM; actives 0.49% (n = 310,000);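 active means initial fluorescence not abnormally high and integrated response B-score, plate-corrected, over 3 SD above library mean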
CHT block conf: human CHT inhibition, confirmatory screen; shares compounds with CHT inh; CHT-expressing cells, choline membrane potential dye; LV-to-AA substituted CHT, HEK293 cells; CHT activity remaining % of control (active compounds read low), % at 10 µM; actives 70% (n = 2,400); AID 493221;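 active means choline transporter activity left, mean of duplicates at 10 µM, below buffer-only control mean minus 3 SD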;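 further: depolarization triggered by choline at its EC90 following an EC20 pre-addition; 0% = hemicholinium-3 full block and 100% = buffer-only control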
HEK293 MPD ctr: CHT inhibitor counter-screen hit in parental HEK293 cells | shares compounds with CHT inh | membrane potential dye, choline response; active = decrease or increase beyond buffer ±3SD | membrane potential ratio readout (active if shifted either direction beyond buffer ±3SD; no single direction) at 10 µM | actives 4% (n = 2,400) | AID 493222;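 further: parental cells lack the transporter so any hit is non-specific; ratio is peak minus trough fluorescence over baseline after EC90 choline challenge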
Active calls of the source: *; i = inactive; nt = no result given. Rows were chosen to be rich in hits. Some 2.5% of all compounds tested hit in one or more screens of this group.

SMILES	ANO1 block	PKA-R1A act	CHT inh	TMEM16A act	PKA-R2B activ	CHT PAM	CHT block conf	HEK293 MPD ctr
CC(Sc1nc2ccccc2s1)C(=O)Nc1nnc(C(C)C)s1 (centres undefined)	i	-3	-5.3*	i	-10	i	i	i
Nc1ccccc1C(=O)NNC(=O)C(=O)/C=C(\O)c1ccccc1	i	nt	i	i	nt	i	nt	nt
Cn1c(CCNC(=O)c2cccs2)n[nH]c1=S	i	-9	-6.8*	i	-1	i	i	i
CC(=O)NCCc1nc2cc(NS(=O)(=O)c3ccccc3)ccc2n1C	i	-4	i	i	0	i	nt	nt
Cc1ccc(CS(=O)Cc2ccc(C(=O)NC3CCCCCC3)o2)cc1 (centres undefined)	i	-5	-9.5*	i	2	i	36%*	i
CSc1nc2ccsc2c(=O)n1-c1ccccc1	i	0	i	i	-6	i	nt	nt
CC1=NN(c2cccc(Cl)c2)C(=O)C1	i	-10	i	i	-6	i	i	i
Cc1ccc(S(=O)(=O)Oc2ccc(/C=C3/C(=N)N4C(=NC3=O)SN=C4S(C)(=O)=O)cc2)cc1	i	-7	-6.1*	i	-5	i	48%*	i
CC(Sc1nc(-c2ccccc2)cc(C(F)(F)F)n1)C(=O)N1CCCCC1 (centres undefined)	i	-5	i	i	-2	i	nt	nt
Cn1cc(CN2CCC(C(=O)Nc3ccc(Oc4ccccc4F)cc3)CC2)cn1	i	-11	i	i	1	i	nt	nt
COc1ccc(C2=CSC3=NCCN23)cc1[N+](=O)[O-]	i	-5	i	i	2	i	nt	nt
O=C(CN1C(=O)NC2(CCCCCC2)C1=O)NCc1ccc(Cl)cc1	nt	10	nt	i	-3	nt	nt	nt
CN(C)c1ccc(-c2nnn(CC(=O)N3c4ccccc4CCc4ccccc43)n2)cc1	i	9	-7.2*	i	-9	i	i	i
Cn1c(SCC(=O)Nc2ccc3c(c2)OCCO3)nnc1C1CC1	i	-1	i	i	-2	i	nt	nt
CCc1nn2c(NCCOC)cc(C)nc2c1-c1ccc(F)cc1	i	-2	-5.1*	i	-1	i	48%*	i
Cc1nnc(C)c2c(C)n(C(C)c3ccccc3)c(C)c12 (centres undefined)	i	-2	i	nt	-11	i	nt	nt
CCCc1nnc(NC(=O)c2cn(CC)c3cc(N4CCN(C)CC4)c(F)cc3c2=O)s1	i	nt	-5.2*	i	nt	i	i	i
CC(C)(C)c1ccc(C(=O)N2CCC(NC(=O)c3ccccc3)CC2)cc1	i	-5	i	i	-3	i	nt	nt
Fc1ccccc1NC(=S)NNc1ncc(C(F)(F)F)cc1Cl	100*	-5	-8.1*	i	-2	i	60%*	i
Cc1noc(C)c1COC(=O)c1cnc(Cl)c(Cl)c1	i	-8	-6.9*	i	9	i	47%*	i
O=C(Nc1sc2c(c1C(=O)O)CCCC2)c1ccc(Cl)cc1	i	-9	-6.3*	i	-7	i	53%*	i
